# Assay outcomes (PubChem BioAssay)
# HT1080-NT tox: kills 2HG-producing HT-1080-NT fibrosarcoma cells | HT-1080-NT fibrosarcoma viability, CellTiter-Glo ATP luminescence, 48 h | Potency, µM (doses to about 46.1 µM), for inactives: at the top dose activity, negative = less viability, usual class: cytotoxic | hit rate 1.6% among 360,000 | AID 686970;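 note: NT is the 2HG producing partner of a matched IDH1 knockdown line; 0% = DMSO-treated cells and -100% = media-only wells without cells; nearly all actives have a fitted effect of over 55% in size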
#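 HT-1080-NT; 750 cells/well; 5% FBS RPMI; 48 h compound, 37 degrees C; CellTiter-Glo luminescence; curve fitting and curve-class assignment.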
# SW480 rereplic: DNA re-replication induction in SW480 cells; Potency, µM (doses to about 46.1 µM), inactives show at the highest dose re-replication activation, hits mostly activators; hit rate 1.8% among 340,000; AID 624297; SW480 DNA re-replication, Hoechst DNA content imaging, 48 h; note: % of control where 0% means no effect; nearly all actives have a fitted effect of over 55% in size
#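 Readout is total intensity of Hoechst-stained nuclei, excited at 405 nm and collected at 500-530 nm. Compound treatment lasted 48 hr at 37 C in 5% CO2 before staining.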
# HT1080 IDH1KD tx: HT-1080 IDH1 knockdown cell toxicity (counter line); HT-1080 IDH1 knockdown viability, ATP luminescence, 48 h; hit rate 2% among 360,000; Potency, µM (series often up to 46.1 µM), without a hit: at the highest dose activity, negative = toxicity, most hits filed as cytotoxic;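 note: 0% = DMSO wells and -100% = cell-free medium wells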
#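 Assay cells: HT-1080 with IDH1 knockdown, 750 per well, RPMI/5% FBS. Exposure: 48 h at 37 °C following 2 h pre-incubation. Read: CellTiter-Glo luminescence; fitted concentration-response, curve class assigned.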
# KB-V1 MDR tox: kills drug-selected multidrug resistant KB-V1 cells | KB-V1 MDR cells viability, CellTiter-Glo, 72 h | Potency, µM (doses to about 46.1 µM), usual class: cytotoxic | hit rate 3.4% among 400,000; note: % is set by controls: 0 for no effect and ±100 for the full control effect; nearly all actives have a fitted effect of over 60% in size
#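 KB-V1 MDR subline cells in DMEM (phenol-red free, 10% FBS) exposed to compounds in qHTS concentration series for 72 h at 37 degrees C. Viability read by CellTiter-Glo luminescence; concentration-effect curves fitted after normalization and correction.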
# KB-3-1 cytotox: kills parental KB-3-1 adenocarcinoma cells | Potency, µM (doses to about 46.1 µM), usual class: cytotoxic | KB-3-1 viability, CellTiter-Glo ATP luminescence, 72 h | AID 1347075 | hit rate 1.4% among 400,000; note: % is set by controls: 0 for no effect and ±100 for the full control effect; nearly all actives have a fitted effect of over 60% in size
#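 KB-3-1 parental drug-naive adenocarcinoma cells in DMEM/10% FBS, incubated 72 h at 37 C with pin-transferred compounds across a concentration series. Viability by CellTiter-Glo luminescence; concentration-response curves fitted after normalization.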
# MCF10A rereplic: inducers of DNA re-replication in MCF 10A breast cells | MCF 10A DNA re-replication, Hoechst nuclear intensity, 48 h | Potency, µM (series often up to 46.1 µM), inactives show top-dose activity, positive = re-replication, usual class: activators | hit rate 2.9% among 350,000; note: % of control where 0% means no effect; nearly all actives have a fitted effect of over 50% in size
# * hit, by the source's call; i = inactive; ? = inconclusive; · = not tested or not shown; [ ] = another dose, or the depositor's remark. A selection: hits, their analogues and other compounds. The true share with any hit is near 7.9%. Calls come from the whole dose curve; as a rule, active = well fitted curve in the direction sought with a large enough effect; inconclusive = small, poorly fitted or top-dose-only effect, or another doubt; inactive = no such curve, though single readings can be large; an effect the other way counts as inactive or inconclusive. Potency is the fitted concentration of half-maximal effect.
SMILES,HT1080-NT tox,SW480 rereplic,HT1080 IDH1KD tx,KB-V1 MDR tox,KB-3-1 cytotox,MCF10A rereplic
C#CCN1C=CC(=O)[C@@H](OC(=O)Nc2ccc(C)cc2)[C@H]1c1ccccc1Br,-2%,-4%,0%,i,i,1%
Cc1ccc(-c2nc(C#N)c(NCCN3CCCCC3)o2)cc1,-10%,6%,-7%,23µM*,i,2%
CC(=O)c1ccc(S(=O)(=O)N2CCN(CC(=O)Nc3ccnn3C3CCCC3)CC2)cc1,-1%[9.24 µM],-6%,3%,i,?,10%
COc1ccccc1CCNC(=O)C(=O)NCC1OCCN1C(=O)c1ccc(Cl)cc1 (configuration not stated),3%,?,-4%,i,i,-21%
CCOC(=O)c1c(NC(=O)C(=O)N/N=C(\C)c2ccc(OC)cc2)sc2c1CCCCC2,8%,-5%,16%,3.3µM*,i,8%
CCOc1cc(S(=O)(=O)NC2CC2)c(OCC)cc1-n1cnnn1,15%,-11%,3%,15µM*,i,16%
N#Cc1ccc(/C=N/NC(=O)c2cc(-c3cccs3)nc3ccccc23)cc1,?,?,10µM*,i,?,21µM*
O=C(CCCl)N1CCCC2(CCCCC2)C1,0%,-1%,-1%,i,i,1%
CCOC(=O)c1cccc(N2C(N)=NC(N)=NC2(C)C)c1,?,-2%,?,?,?,7%
O=C(CO/N=C/c1ccccc1O)N1CCc2ccccc21,-3%,1%,-3%,13µM*,i,6%
Cc1cnccc1CN(C)Cc1cn(C)nc1-c1cccc(Cl)c1,-7%,4%,-9%,?,i,?
COc1cc(/C=C2\SC(=S)N(CCC(=O)N3CCCCC3)C2=O)cc(OC)c1OC,-15%,?,?,?,?,21µM*
O=C(NCCCN1CCN(c2ccccc2)CC1)c1cc2c(s1)-c1ccccc1OC2,·,·,·,i,i,·
Cc1c(P(=S)(c2ccccc2)c2ccccc2)[n+]2ccccc2n1CCc1ccccc1,·,·,·,i,13µM*,·
COc1cc(NS(C)(=O)=O)ccc1Nc1c2ccccc2nc2ccccc12,12µM*,0.15µM*,16µM*,18µM*,?,?
O=C(C#Cc1ccccc1)c1ccc([N+](=O)[O-])cc1,?,13µM*,?,?,23µM*,?
Cc1cccc(NC(=O)c2nc[nH]c2C(=O)N[C@@H](Cc2ccccc2)C(=O)OCc2ccccc2)c1,1%,1%,1%,i,i,15%
O=C(CCn1cnc2ccccc2c1=O)NCc1ccccc1,·,·,·,i,i,·
CC(C)CC(=O)Nc1ccc2nn(-c3ccccc3)nc2c1,-8%,14%,-14%,16µM*,i,11%
COc1ccc(OC)c(C2C(C(=O)c3cccs3)=C(O)C(=O)N2CCN2CCOCC2)c1 (configuration not stated),11%,-22%,19%,i,i,-4%
C[C@@H]1COc2cc(N3CCC[C@@H]3CO)ccc2S(=O)(=O)N1,21%,·,10%,i,i,·
C=C(C)COc1ccc(-c2n[nH]c(C)c2-c2ccc(OC)cc2)c(O)c1,21µM*,?,18µM*,?,?,21µM*
O=c1[nH]c(=O)n(CCOc2ccc(Cl)cc2)cc1Br,-8%,-3%,-9%,i,i,-1%
CN1CCN(C2=C(Cl)C(=O)c3ccccc3C2=O)CC1,?,5.2µM*,?,?,?,4.1µM*
COC(=O)[C@@H](Cc1c[nH]c2ccccc12)NCc1ccc(B(O)O)cc1,-11%,1.2µM*,-1%,i,i,-36%
SMILES,HT1080-NT tox,SW480 rereplic,HT1080 IDH1KD tx,KB-V1 MDR tox,KB-3-1 cytotox,MCF10A rereplic
Cc1ccc(C)c(N2CCN(S(=O)(=O)c3c(C)noc3/C=C/N(C)C)CC2)c1,-7%,4%,5%,?,?,21µM*
Cc1ccc(C(=O)Nc2cccc(S(=O)(=O)N(C)c3ccccc3)c2)o1,2%,-1%,10%,16µM*,i,7%
CN(C)S(=O)(=O)c1cccc(NC(=S)Nc2cc(Cl)cc(Cl)c2)c1,6%,-6%,5%,18µM*,?,20%
CCS(=O)(=O)N1Cc2ccccc2CC1C(=O)N1CCN(c2ccccc2)CC1 (configuration not stated),-2%,3%,1%,10µM*,i,11%
Cc1ccc(-c2csc(NC(=O)C3CCN(S(=O)(=O)c4cccs4)CC3)n2)cc1,-12%,?,?,9.2µM*,6.5µM*,2%
COc1ccc(CCNC(=O)C2CCN(S(=O)(=O)N3CC(C)CC(C)C3)CC2)cc1OC (configuration not stated),-22%,5%,9%,21µM*,i,5%
CCCn1c(O)c(N=N)c2ccccc21,-4%,-7%,-9%,i,i,-1%
COc1ccc(C2CCCN2C(=S)Nc2cccc(Cl)c2)cc1OC (configuration not stated),0%,-1%,-3%,i,?,4%
CCn1c(SCC(=O)N2CCCCC2)nc2c(c1=O)SCC2,5%,-1%,9%,·,·,6%
O=C(O)Cc1c(-c2ccccc2)c2cc(Cl)ccc2[nH]c1=O,1%,-4%,5%,i,i,-2%
Clc1ccc(/C=C/c2nc3ccccc3[nH]2)cc1,-25%,-4%,?,i,?,?
CCC(C)C(=O)Nc1nc(C)c(-c2csc(Nc3cc(Cl)ccc3OC)n2)s1 (configuration not stated),-3%,7%,-10%,?,i,-9%
CCN=c1scc(-c2cccs2)n1/N=C/c1cc(OC)ccc1O,-17%,?,-25%,?,18µM*,5.8µM*
